Bioassay records as filed in PubChem.
Only some compounds are listed: those with a hit (about 1.7% of all), similar ones and a draw of the others.
GLP-1R agonist = GLP-1 receptor (human) agonism; HEK293 GLP-1R CRE-luciferase, luminescence, 4-6 h; cells express a hypersensitive GLP-1R form; Potency, µM (doses to about 45.6 µM), inactives show top-dose activation, actives largely listed as activators; 0.007% of 380,000 active; AID 624172; note: % of control where 0% means no effect
Target sequence (P43220 whole entry, looked up): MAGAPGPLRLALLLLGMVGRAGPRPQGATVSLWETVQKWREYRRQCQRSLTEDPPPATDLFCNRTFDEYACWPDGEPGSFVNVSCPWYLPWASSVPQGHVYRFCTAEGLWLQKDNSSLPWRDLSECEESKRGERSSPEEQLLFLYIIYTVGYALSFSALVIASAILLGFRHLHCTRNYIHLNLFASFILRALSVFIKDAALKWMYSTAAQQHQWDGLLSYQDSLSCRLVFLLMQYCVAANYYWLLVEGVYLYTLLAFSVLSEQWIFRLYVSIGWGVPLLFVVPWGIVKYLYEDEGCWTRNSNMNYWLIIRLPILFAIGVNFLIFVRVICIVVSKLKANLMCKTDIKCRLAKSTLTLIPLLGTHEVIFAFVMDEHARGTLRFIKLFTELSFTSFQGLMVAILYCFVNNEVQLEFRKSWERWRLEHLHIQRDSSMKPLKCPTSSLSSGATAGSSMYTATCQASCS
PTHR1 agonist = agonists of human PTHR1 parathyroid hormone receptor. Q03431. HEK293 GP2 PTHR1 cells, GloSensor cAMP luminescence, 1 h. Potency, µM (doses to about 115 µM), for inactives: top-dose activation, most hits filed as activators. 0.075% of 410,000 active; note: nearly all actives have a fitted effect of over 55% in size
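HEK-293-derived GP2 cells expressing PTHR1 and a GloSensor cAMP reporter, 3,000/well, plated overnight, given luciferin plus IBMX (each 0.5 mM as added) for 1 h at 37 °C, then compound for 1 h at 37 °C. Luminescence was read after 15 min at room temperature.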
GLP1R inv ag = GLP-1 receptor (human) inverse agonism. P43220. HEK293 GLP-1R CRE-luciferase, luminescence, 24 h; GLP-1R form is constitutively active. Potency, µM (top dose mostly 38.3 µM), for inactives: at the top dose activity change, negative = inhibition, actives largely listed as inhibitors. 1.6% of 410,000 active. AID 624417; note: % is set by controls: 0 for no effect and ±100 for the full control effect; nearly all actives have a fitted effect of over 55% in size
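Inverse agonists were sought by their lowering of basal cAMP reporter luciferase output in HEK293 cells stably carrying constitutively active human GLP-1R, after 24 h compound treatment.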
GLP1R cytotox = cytotoxicity in counter-screen for GLP-1R inverse agonists | Potency, µM (top dose mostly 38.3 µM), inactives show at the highest dose activity change, negative = inhibition, most hits filed as inhibitors | HEK293 cAMP-luciferase reporter cells, luminescence, 24 h | 0.13% of 410,000 active | AID 624418;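 note: loss of luciferase light is scored as toxicity; % is set by controls: 0 for no effect and ±100 for the full control effect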
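Seeding density was 200 cells/uL; after overnight-length (12 h) culture, 23 nL compounds went on for 24 h at 37 °C. Readout used a luciferase detection reagent, luminescence taken after 12 min at room temperature.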
* marks the source's active call; other numbers are inactive results; i = inactive; ? = inconclusive; nt = no result shown; [ ] = another dose, or the depositor's remark. Calls come from the whole dose curve; as a rule, active = well fitted curve in the direction sought with a large enough effect; inconclusive = small, poorly fitted or top-dose-only effect, or another doubt; inactive = no such curve, though single readings can be large; an effect the other way counts as inactive or inconclusive. Potency is the fitted concentration of half-maximal effect.

SMILES	GLP-1R agonist	PTHR1 agonist	GLP1R inv ag	GLP1R cytotox
COc1cccc(NC(=O)CN(C)C(=O)c2cc(-c3ccc(F)cc3)nc3ccccc23)c1	-20%	-37%	7.1µM*	?
CCCCCCSc1nnc(-c2cnn(-c3ccccc3)c2-n2cccc2)n1C	-3%	-90%	4.5µM*	?
O=C(CSc1nc2c([nH]c3ccccc32)c(=O)n1-c1ccc(F)cc1)N1CCCCCC1	1%	-12%	9%	1%
O=C(c1ccc(OC2CCN(Cc3ccc(C(F)(F)F)cc3)CC2)cc1)N1CCCCC1	6%	-23%	?	-4%
COc1ccc(OC)c(NC(=O)NCc2ccc(F)cc2)c1	-4%	i	-5%	2%
CCOCCn1c(N2CCCN(C)CC2)nc2ccccc21	-3%	nt	nt	nt
Cc1ccc(CNC(=O)CO/N=C/c2ccc(C(C)(C)C)cc2)cc1	-3%	-61%	?	-21%
O=C(NCCCN1CCN(c2cccc(Cl)c2)CC1)c1cnn(-c2ccc(F)cc2)c1-n1cccc1	-1%	-34%	?	?
CC1(C)CC(=O)c2cc(C(=O)NCc3ccco3)c(=O)n(-c3ccccc3)c2C1	15%	-13%[57.5 µM]	-29%	1%
O=C(NCC(c1cccs1)N1CCOCC1)c1cn(-c2ccccc2)nc1-c1ccccc1 (stereo not given)	3%	i	10µM*	-9%
CC1=CC(C)(C)NC(=S)N1c1ccc(C)c(C)c1	4%	14%	11µM*	11µM*
CCOC(=O)C1Nc2c(F)cc(C)cc2C2c3ccccc3CC12 (stereo not given)	-4%	-35%	10µM*	26%
O=C(CSc1cccc[n+]1[O-])c1cc(Cl)ccc1Cl	7%	i	?	0.89µM*
CCOc1ccccc1NC(=O)Cn1c(=O)nc(-c2ccccc2F)c2cc(Cl)ccc21	nt	-60%	13%	4%
COCCCNC(=O)C1CCN(C(=O)c2ccc(-n3ccc4ccccc43)s2)CC1	nt	-28%	18%	-8%
CCOC(=O)c1sc(NC(=O)Nc2ccccc2Cl)cc1C	-15%	-17%	7.9µM*	?
Fc1cccc(CSc2nc(NCCc3ccccc3)c3ccccc3n2)c1	nt	-18%	9%	2%
Cc1ccc(-n2nc(C(=O)Nc3cccc(C#N)c3)c3c4ccccc4n(C)c3c2=O)cc1	nt	12%	-4%	4%
O=C(CN(Cc1ccc(Cl)c(Cl)c1)S(=O)(=O)c1ccccc1)N/N=C\c1ccc2c(c1)OCO2	-5%	i	2.2µM*	-19%
CC1CC2(C)Oc3ccccc3CC2C(C)C1CNCCCN(C)C (stereo not given)	-8%	-5%	0.89µM*	?
Cc1ccnc2nc(NC(=O)c3ccccc3Cl)nn12	nt	i	0%	17%
CCCCN(CCCNC(=O)c1cc(Nc2cccc(SC)c2)nc2ccccc12)Cc1ccccc1	nt	-16%	?	1%
CCC(C)c1ccc(OCc2ccc(C(=O)O)o2)cc1 (stereo not given)	-8%	-88%	2µM*	-2%
Cc1ccc(CNC(=O)c2nc(S(=O)(=O)Cc3ccc(C)cc3)ncc2Cl)cc1	nt	-17%	2%	-6%
COc1ccc(CCNC(=O)c2nc(SCc3ccccc3F)ncc2Cl)cc1OC	nt	-34%	?	-12%
CCc1ccccc1-n1nnc(-c2nsc(NC(=O)c3ccc(C)c(C)c3)n2)c1C	nt	-31%	1.1µM*	0%
CN(C)S(=O)(=O)c1ccc2c(c1)N(CC(=O)N1CCN(c3cccc(Cl)c3)CC1)CCS2	16%	-12%	2%	2%
Cc1ccccc1S(=O)(=O)N1[C@@H](c2ccccc2)C(C(=O)O)=CC[C@H]1c1ccc(Cl)cc1	-4%	-7%	7.1µM*	-13%
CC1Cn2c(C(=O)NCc3ccccc3Cl)cc3cccc(c32)S1 (stereo not given)	nt	i	11µM*	-7%
CCn1cc(S(=O)(=O)c2cc(C)cc(C)c2)c(=O)c2cc(F)c(N3CCN(c4ccccc4)CC3)cc21	nt	-3%	-8%	-1%
